Screens as filed in PubChem.
sdo1 growth: restores growth of sdo1-depleted yeast; z-score at 10 µM; S. cerevisiae sdo1-depleted JHY4D growth rescue, OD600 30 h; active compounds read high; pdr5 snq2 efflux-pump mutant strain; AID 817; actives 0.21% (n = 140,000);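 active = z-score above 3 at both the 24 hr and the 30 hr optical density reads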
IL1B NFkB pot: enhances IL-1B driven NFkB nuclear translocation. HUVEC IL-1B NFkB p65 nuclear translocation imaging. activation, % at 2 µM. actives 0.3% (n = 94,000). AID 819;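 active = activation above 40%, about the mean plus 3 SD, also judged a hit on visual image review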;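 also: percent activation is computed from the nuclear over cytoplasmic p65 intensity ratio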
MRP1 act: activators of MRP-1; H69AR cells + doxorubicin, viability rescue, CellTiter-Glo; viability increase, % at 10 µM; actives 0.61% (n = 140,000); AID 799;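 active = viability gain under doxorubicin at or above a set limit, the compound median plus 3 SD, cut at about 4.7% in these data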;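 also: MRP-1 overexpressing cells given doxorubicin 25 µM after compound pretreatment; 18-22 h compound pretreatment then 72 h with doxorubicin before readout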
IL1B NFkB inh: blocks IL-1B driven NFkB nuclear translocation in HUVEC cells. AID 796. HUVEC IL-1B NFkB p65 nuclear translocation imaging. actives 0.43% (n = 94,000). inhibition, % at 2 µM;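 active = inhibition above about 30% together with a positive call from visual inspection of the well image, limit read from the data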;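 also: nuclear over cytoplasmic p65 intensity ratio measured by imaging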
MRP resist rev: MRP-mediated drug resistance reversal | H69AR cells + 2 uM doxorubicin, CellTiter-Glo, 72 h | differential viability (reversal), % at 10 µM | actives 0.04% (n = 85,000);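 active = viability drop by adding the cancer drug above about 55%, with treated viability meeting a 40% cutoff, limit read from the data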;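 also: larger differential means the compound sensitizes cells more to doxorubicin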
HUVEC tox IL1B: HUVEC cytotoxicity counter-screen, IL-1B stimulated | HUVEC cell count loss, Hoechst imaging | cell count reduction, % at 2 µM | actives 0.41% (n = 94,000) | AID 845;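 active = cell count reduction more than 3 SD above the screen-wide mean, cut at about 70% in these data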
Numbers stand for hits. This is a sample that favours compounds with a hit; in the whole collection about 1.4% have one here.

`CC(C)Oc1ccc(Br)cc1/C=N\NC(N)=S` gave sdo1 growth inactive and MRP1 act inactive.
Cc1ccc(CNC(=O)C(Cc2ccccc2)NS(=O)(=O)c2cccs2)cc1 (stereo not given) was read as sdo1 growth inactive, IL1B NFkB pot inactive, MRP1 act inactive, IL1B NFkB inh 32.9, MRP resist rev inactive and HUVEC tox IL1B inactive.
Screening CN(C)S(=O)(=O)c1ccc2c(c1)c(=O)c(C(=O)N1CCOCC1)cn2C returned sdo1 growth inactive, IL1B NFkB pot inactive, MRP1 act inactive, IL1B NFkB inh 66, MRP resist rev inactive and HUVEC tox IL1B inactive.
`Clc1ccccc1Cn1nnc2c(Nc3ccccc3)ncnc21` gave sdo1 growth inactive and MRP1 act 4.7.
For COc1ccccc1CN=c1c([N+](=O)[O-])nn(-c2ccc3c(c2)OCCO3)n1O the results were sdo1 growth inactive and MRP1 act inactive.
Screening CCc1ccc(C(=O)Cn2ncc(Cl)c(Cl)c2=O)cc1 returned sdo1 growth inactive, IL1B NFkB pot inactive, MRP1 act inactive, IL1B NFkB inh 56, MRP resist rev inactive and HUVEC tox IL1B inactive.
CC(=O)Nc1ccc(NC2=Nc3ccccc3N3C2=Nc2c(c(C)nn2-c2ccccc2)C3c2ccccc2)cc1 (stereo not given) was read as sdo1 growth inactive, IL1B NFkB pot inactive, MRP1 act inactive, IL1B NFkB inh inactive, MRP resist rev inactive and HUVEC tox IL1B inactive.
Screening Cc1ccc(-c2nnn(CC(=O)N(c3ccccc3)C(C(=O)NCC3CCCO3)c3ccc(Cl)cc3)n2)cc1 (stereo not given) returned sdo1 growth inactive, IL1B NFkB pot inactive, MRP1 act inactive, IL1B NFkB inh inactive and HUVEC tox IL1B inactive.
For CCOC(=O)C(Oc1ccc2c(-c3ccc(OC)cc3)cc(=O)oc2c1C)c1ccccc1 (stereo not given) the results were sdo1 growth inactive, IL1B NFkB pot inactive, MRP1 act inactive, IL1B NFkB inh inactive and HUVEC tox IL1B inactive.
`O=C(O)CSCCOc1ccc(OCCSCC(=O)O)cc1` gave sdo1 growth inactive and MRP1 act inactive.
For COc1cc(S(=O)(=O)n2nc(C)cc2C)c(OC)cc1Cl the results were sdo1 growth inactive, IL1B NFkB pot inactive, MRP1 act inactive, IL1B NFkB inh 46, MRP resist rev inactive and HUVEC tox IL1B inactive.
O=C(NCCCN1CCN(c2cccc(Cl)c2)CC1)c1ccc(N2CCCC2=O)cc1 was read as sdo1 growth inactive, IL1B NFkB pot inactive, MRP1 act inactive, IL1B NFkB inh inactive, MRP resist rev inactive and HUVEC tox IL1B inactive.
`NC1=NC(=O)/C(=C/c2cccs2)S1` gave sdo1 growth inactive, IL1B NFkB pot inactive, MRP1 act inactive, IL1B NFkB inh inactive and HUVEC tox IL1B inactive.
`O=C(c1ccccc1NS(=O)(=O)c1cccc(C(F)(F)F)c1)N1CCc2ccccc21` gave sdo1 growth inactive and MRP1 act inactive.
Screening COc1ccc(C(=O)OCC2CC(c3ccccc3)N(C)O2)cc1 (stereo not given) returned sdo1 growth inactive, IL1B NFkB pot inactive, MRP1 act inactive, IL1B NFkB inh 47 and HUVEC tox IL1B inactive.
For COC(=O)C1=C(C)N(C)C(=O)NC1c1ccccc1 (stereo not given) the results were sdo1 growth inactive, IL1B NFkB pot 47, MRP1 act inactive, IL1B NFkB inh inactive and HUVEC tox IL1B inactive.
COc1ccccc1CNC(=O)c1ccccc1N was read as sdo1 growth inactive, IL1B NFkB pot inactive, MRP1 act inactive, IL1B NFkB inh inactive, MRP resist rev inactive and HUVEC tox IL1B inactive.
`Clc1ccc(OCc2nn3c(-c4ccncc4)nnc3s2)cc1` gave sdo1 growth inactive, IL1B NFkB pot 46, MRP1 act inactive, IL1B NFkB inh inactive, MRP resist rev inactive and HUVEC tox IL1B inactive.
Screening COc1ccc(C(=O)N2CCCC2)cc1 returned sdo1 growth inactive, IL1B NFkB pot inactive, MRP1 act inactive, IL1B NFkB inh inactive, MRP resist rev inactive and HUVEC tox IL1B inactive.
For CC(=O)Nc1ccc2[nH]c(C)c(CC=C(Cl)Cl)c(=O)c2c1 the results were sdo1 growth inactive, IL1B NFkB pot inactive, MRP1 act 6.8, IL1B NFkB inh inactive, MRP resist rev inactive and HUVEC tox IL1B inactive.
c1ccc(-c2csc(Nc3ccc4c(c3)OCCO4)n2)cc1 was read as sdo1 growth inactive, IL1B NFkB pot inactive, MRP1 act inactive, IL1B NFkB inh 44, MRP resist rev inactive and HUVEC tox IL1B inactive.
For COc1ccc(NC2=Nc3ccccc3N3C2=Nc2c(c(C)nn2-c2ccc(C)cc2)C3c2cccnc2)cc1 (stereo not given) the results were sdo1 growth inactive, IL1B NFkB pot inactive, MRP1 act 8.8, IL1B NFkB inh inactive, MRP resist rev inactive and HUVEC tox IL1B inactive.
S=C(Nc1ccc(Br)cc1)NC1CCCCC1 was read as sdo1 growth inactive and MRP1 act inactive.
